Experimental data taken from paper PMC5540273 (PLoS ONE, 2017).

What was measured:
Conditions in all cases: concentration: 1 μM, replicates: in singlicate; n = 1
[1] = system: EPHB4
[2] = system: EPHB6
[3] = system: ERBB2
[4] = system: ERBB3
[5] = system: ERBB4
[6] = system: T1, ERK1
T1 construct: gene MAPK3

[7] = system: T2, ERK2
T2 construct: gene MAPK1

[8] = system: T3, ERK3
T3 construct: gene MAPK6

[9] = system: T4, ERK4
T4 construct: gene MAPK4

[10] = system: T5, ERK5
T5 construct: gene MAPK7

[11] = system: T6, ERK8
T6 construct: gene MAPK15

[12] = system: ERN1
[13] = system: T7, FAK
T7 construct: gene PTK2

[14] = system: FER
[15] = system: FES
[16] = system: FGFR1
[17] = system: FGFR2
[18] = system: FGFR3
[19] = system: FGFR4
[20] = system: FGR
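Further: KINOMEscan kinase panel screen.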

Compound	%Inh [1] [%]	%Inh [2] [%]	%Inh [3] [%]	%Inh [4] [%]	%Inh [5] [%]	%Inh [6] [%]	%Inh [7] [%]	%Inh [8] [%]	%Inh [9] [%]	%Inh [10] [%]	%Inh [11] [%]	%Inh [12] [%]	%Inh [13] [%]	%Inh [14] [%]	%Inh [15] [%]	%Inh [16] [%]	%Inh [17] [%]	%Inh [18] [%]	%Inh [19] [%]	%Inh [20] [%]
Cc1c(Cn2c(C)c(C)n3c(=O)cc(N4CCOCC4)nc23)cccc1C(F)(F)F [GSK2328680]	14	0	0	16	4	0	0	8	0	0	8	9	0	15	0	0	41	6	0	20
COc1ccc(Nc2nccc(NCCNC(=O)Nc3cc(C)ccc3C)n2)cc1 [GSK1379899]	8	0	1	0	0	1	0	0	0	0	43	0	0	17	4	11	15	0	0	14
COc1ccc(CSc2nnc(-c3ccc4c(c3)CCO4)o2)cc1	13	0	18	0	0	0	0	0	0	6	0	0	0	0	12	0	0	0	0	14
COc1cccc(CNC(=O)NC2CCN(c3ccnc(Nc4ccc(F)cc4)n3)C2)c1 (centres unmarked) [GSK1379723]	2	15	2	0	22	0	0	10	0	0	60	4	0	6	0	0	3	15	10	8
COc1nccc(-c2c(-c3ccc(F)cc3)ncn2CCCN2CCOCC2)n1 [SB-282852]	0	17	40	46	4	0	0	0	0	0	4	16	0	0	0	46	0	0	0	1
COc1cccc(NC(=O)Nc2ccc(C)c(-c3ccc(C(=O)Nc4ccncc4)cc3)c2)c1 [GSK1398474]	8	26	0	0	25	7	0	7	1	0	1	1	13	42	12	9	0	28	3	32
Cc1ccccc1-c1cc(-c2c[nH]nc2-c2ccccn2)ccn1 [GW680061]	10	4	22	0	25	1	0	0	25	0	0	0	0	2	0	0	0	0	0	15
Cc1c(Cn2c3ccccc3n3c(=O)cc(N4CCOCC4)nc23)cccc1C(F)(F)F [GSK2306394]	0	0	0	0	60	36	0	0	100	0	26	10	0	6	0	4	2	0	0	0
COc1ccc(Nc2nccc(N3CCC(NC(=O)C(C)c4ccc(Cl)cc4)CC3)n2)cc1 (centres unmarked) [GSK1379812]	0	100	19	19	0	0	4	2	0	0	0	0	0	46	19	0	0	30	4	5
O=C(Nc1n[nH]c2nc(-c3ccco3)c(Br)cc12)C1CCN(Cc2ccccc2)C1.O=C(O)[C@H](O)[C@@H](O)C(=O)O (centres unmarked) [SB-742034]	0	34	0	0	13	8	1	0	0	0	2	19	4	0	0	23	0	0	10	6
